Consider ten molecules from paper PMC5540273 (PLoS ONE, 2017).

For one assay, the system named is FLT1. As to conditions: concentration: 1 μM, replicates: in singlicate; n = 1.
A further assay deals with FLT3-autoinhibited. As to conditions: concentration: 1 μM, replicates: in singlicate; n = 1.
The next assay deals with FLT3. As to conditions: concentration: 1 μM, replicates: in singlicate; n = 1.
Another assay relates to FLT4. As to conditions: concentration: 1 μM, replicates: in singlicate; n = 1.
In another assay the test system is FRK. The note with it: concentration: 1 μM, replicates: in singlicate; n = 1.
A further assay concerns FYN. The note with it: concentration: 1 μM, replicates: in singlicate; n = 1.
A further assay concerns GAK. As to conditions: concentration: 1 μM, replicates: in singlicate; n = 1.
The next assay has as its system T1, GCN2(Kin.Dom.2,S808G).
T1 construct: gene EIF2AK4
As to conditions: concentration: 1 μM, replicates: in singlicate; n = 1.

In the next assay the test system is GRK1. As to conditions: concentration: 1 μM, replicates: in singlicate; n = 1.
A further assay deals with T2, GRK2.
T2 construct: gene ADRBK1
The note with it: concentration: 1 μM, replicates: in singlicate; n = 1.

For the next assay, the system named is T3, GRK3.
T3 construct: gene ADRBK2
As to conditions: concentration: 1 μM, replicates: in singlicate; n = 1.

The next assay has as its system GRK4. The note with it: concentration: 1 μM, replicates: in singlicate; n = 1.
The subject of another assay is GRK7. The note with it: concentration: 1 μM, replicates: in singlicate; n = 1.
A further assay deals with GSK3A. As to conditions: concentration: 1 μM, replicates: in singlicate; n = 1.
For another assay, the system named is GSK3B. The note with it: n = 1.
A further assay relates to T4, HASPIN.
T4 construct: gene GSG2
The note with it: concentration: 1 μM, replicates: in singlicate; n = 1.

A further assay has as its system HCK. As to conditions: concentration: 1 μM, replicates: in singlicate; n = 1.
The next assay deals with HIPK1. As to conditions: concentration: 1 μM, replicates: in singlicate; n = 1.
Another assay relates to HIPK2. The note with it: concentration: 1 μM, replicates: in singlicate; n = 1.
The test system of the next assay is HIPK3. As to conditions: concentration: 1 μM, replicates: in singlicate; n = 1.
[1] abbreviates: concentration: 1 μM, replicates: in singlicate.

Like-named read-outs stand apart in the source and are kept apart here.
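Note: KINOMEscan kinase panel screen.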

For `CNc1nc(-c2ccc3c(N)n[nH]c3c2)cc(N2C[C@@H](C(=O)NC3CCCCC3)OC[C@H]2C)n1` [GSK2375584], the “%Inh” value with FLT1 is reported as 25%; with FLT3-autoinhibited, 20%; in the assay with FLT3 it was 0%; with FLT4, 0%; in the assay on FRK, 4%; in the assay with FYN, 6%. Besides, the “%Inh” value with GAK came out at 0%; in the assay with GCN2(Kin.Dom.2,S808G), 0%; with GRK1 it was 12%; in the assay on GRK2, 0%; with GRK3 it was 37%; in the assay with GRK4 it was 4%. The “%Inh” value with GRK7 was 0%; in the assay on GSK3A, 10%; in the assay on GSK3B (setting [1]), 14%; in the assay with HASPIN, 30%; with HCK, 0%; in the assay on HIPK1, 24%. Further, the “%Inh” value in the assay with HIPK2 is reported as 0%; with HIPK3 it was 2%.

In the case of `Cc1ccccc1Cn1ccn2c(=O)cc(N3CCOCC3)nc12` [GSK2269905], the “%Inh” value is recorded as 10% with FLT1; 2% with FLT3-autoinhibited; 0% in the assay on FLT3; 0% with FLT4; 14% in the assay on FRK; 26% in the assay with FYN. In addition, the “%Inh” value in the assay with GAK is given as 1%; with GCN2(Kin.Dom.2,S808G), 4%; with GRK1 it was 0%; in the assay on GRK2, 0%; with GRK3, 26%; in the assay with GRK4, 0%. Also, the “%Inh” value with GRK7 came to 0%; in the assay with GSK3A, 2%; with GSK3B (setting [1]), 15%; in the assay on HASPIN, 0%; in the assay on HCK it was 0%; with HIPK1, 0%. In addition, the “%Inh” value in the assay on HIPK2 worked out at 0%; with HIPK3, 9%.

Regarding `O=C(Nc1n[nH]c2nc(-c3ccco3)c(Br)cc12)C1CCN(Cc2ccccc2)C1.O=C(O)[C@H](O)[C@@H](O)C(=O)O` (centres unmarked) [SB-742034], the “%Inh” value with FLT1 turned out to be 0%; with FLT3-autoinhibited it was 10%; in the assay on FLT3, 7%; with FLT4 it was 6%; with FRK, 0%; in the assay with FYN it was 0%. Further, the “%Inh” value with GAK was 8%; in the assay with GCN2(Kin.Dom.2,S808G), 0%; with GRK1 it was 42%; in the assay on GRK2 it was 0%; in the assay on GRK3 it was 0%; in the assay with GRK4, 11%. The “%Inh” value was determined as 42% in the assay with GRK7; 97.8% with GSK3A; 72% in the assay on GSK3B (1 µM); 0% in the assay with HASPIN; 7% in the assay with HCK; 30% with HIPK1. Moreover, the “%Inh” value in the assay with HIPK2 was determined as 32%; in the assay with HIPK3, 25%.

As to `CC(=O)c1c(C)c2cnc(Nc3ccn(C)n3)nc2n(C2CCCC2)c1=O`, the “%Inh” value in the assay with FLT1 turned out to be 4%; with FLT3-autoinhibited it was 2%; in the assay on FLT3, 0%; with FLT4, 0%; in the assay on FRK, 28%; with FYN it was 0%. Further, the “%Inh” value in the assay with GAK is recorded as 0%; in the assay on GCN2(Kin.Dom.2,S808G), 36%; with GRK1, 0%; with GRK2, 17%; in the assay with GRK3, 17%; with GRK4, 0%. Further, the “%Inh” value in the assay with GRK7 came to 0%; in the assay with GSK3A it was 12%; in the assay with GSK3B (setting [1]), 0%; in the assay on HASPIN it was 0%; in the assay with HCK, 29%; with HIPK1, 14%. The results for the “%Inh” value in the assay on HIPK2 and in the assay on HIPK3 were 31% and 13%, respectively.

For the molecule `COc1ccc(Nc2nccc(-c3ccc(NC(=O)c4cc5cc(F)ccc5[nH]4)cc3)n2)cc1` [GSK1229496], the “%Inh” value was 4% in the assay on FLT1; 0% in the assay on FLT3-autoinhibited; 0% in the assay on FLT3; 9% in the assay with FLT4; 0% with FRK; 0% in the assay with FYN. For the same molecule, the “%Inh” value in the assay on GAK was 0%; in the assay on GCN2(Kin.Dom.2,S808G) it was 0%; in the assay with GRK1 it was 3%; in the assay with GRK2 it was 9%; with GRK3, 22%; in the assay on GRK4 it was 0%. The “%Inh” value with GRK7 worked out at 0%; in the assay with GSK3A it was 0%; in the assay with GSK3B (setting [1]), 0%; in the assay with HASPIN it was 41%; in the assay on HCK, 0%; in the assay with HIPK1, 0%. For the same molecule, the “%Inh” value in the assay on HIPK2 and with HIPK3 was 0% throughout.

In the case of `Nc1cccc(-c2ccc3c(N)n[nH]c3c2)n1` [GSK2192730], the “%Inh” value with FLT1 stood at 0%; with FLT3-autoinhibited it was 13%; in the assay on FLT3, 0%; in the assay with FLT4, 0%; with FRK it was 0%; in the assay on FYN, 29%. The “%Inh” value is recorded as 17% with GAK; 0% in the assay on GCN2(Kin.Dom.2,S808G); 21% with GRK1; 0% in the assay with GRK2; 0% in the assay with GRK3; 13% in the assay with GRK4. Further, the “%Inh” value in the assay on GRK7 was found to be 19%; in the assay on GSK3A it was 19%; with GSK3B (setting [1]) it was 26%; with HASPIN it was 39%; with HCK it was 0%; in the assay with HIPK1, 23%. The entries for the “%Inh” value with HIPK2 and with HIPK3 were 0% and 25%, respectively.

As to `COc1ccc(Nc2nccc(N3CCC(NC(=O)c4cc5ccccc5s4)C3)n2)cc1` (centres unmarked) [GSK1379738], the “%Inh” value with FLT1 stood at 14%; with FLT3-autoinhibited, 0%; in the assay with FLT3 it was 0%; in the assay on FLT4 it was 3%; in the assay on FRK it was 0%; with FYN, 41%. In addition, the “%Inh” value in the assay on GAK, in the assay on GCN2(Kin.Dom.2,S808G), with GRK1, in the assay on GRK2, in the assay with GRK3 and in the assay with GRK4 was 0% throughout. The “%Inh” value in the assay with GRK7 stood at 0%; with GSK3A it was 11%; with GSK3B (setting [1]) it was 14%; in the assay on HASPIN, 24%; with HCK, 0%; in the assay with HIPK1 it was 0%. Also, the “%Inh” value in the assay on HIPK2 was 0%; with HIPK3, 7%.

For `O=c1cc(N2CCOCC2)nc2n(Cc3cccc(Cl)c3Cl)c3ccccc3n12` [GSK2299009], the “%Inh” value is listed as 41% in the assay with FLT1; 9% in the assay with FLT3-autoinhibited; 28% with FLT3; 16% with FLT4; 0% with FRK; 17% with FYN. Besides, the “%Inh” value with GAK is 19%; in the assay on GCN2(Kin.Dom.2,S808G), 0%; with GRK1 it was 0%; in the assay on GRK2, 0%; in the assay with GRK3 it was 0%; with GRK4, 25%. For the same molecule, the “%Inh” value with GRK7 was 0%; with GSK3A it was 5%; with GSK3B (setting [1]), 14%; in the assay on HASPIN, 0%; with HCK, 0%; in the assay on HIPK1, 9%. Further, the “%Inh” value is on record as 0% in the assay with HIPK2 and 19% in the assay on HIPK3.

For `CNCc1ccc2nc(NC(=O)c3ccc(C(C)(C)C)cc3)cn2c1`, the “%Inh” value in the assay with FLT1 is reported as 27%; in the assay on FLT3-autoinhibited, 19%; in the assay on FLT3 it was 66%; in the assay on FLT4, 29%; in the assay on FRK, 1%; with FYN, 6%. Besides, the “%Inh” value in the assay with GAK was found to be 5%; with GCN2(Kin.Dom.2,S808G), 0%; in the assay on GRK1 it was 13%; in the assay on GRK2, 39%; in the assay with GRK3 it was 36%; with GRK4, 0%. Also, the “%Inh” value in the assay with GRK7 came out at 10%; in the assay with GSK3A it was 3%; with GSK3B (setting [1]), 11%; with HASPIN it was 5%; in the assay with HCK, 3%; in the assay with HIPK1, 17%. Besides, the “%Inh” value was determined as 13% in the assay with HIPK2 and 17% in the assay with HIPK3.

Take `COc1ccc(-c2coc3ccc(-c4nnc(C)o4)cc23)cc1`: the “%Inh” value in the assay with FLT1 turned out to be 0%; in the assay on FLT3-autoinhibited it was 0%; with FLT3, 0%; in the assay with FLT4 it was 0%; with FRK it was 0%; in the assay with FYN, 2%. Moreover, the “%Inh” value is on record as 0% in the assay on GAK; 0% in the assay with GCN2(Kin.Dom.2,S808G); 12% with GRK1; 0% in the assay on GRK2; 0% in the assay on GRK3; 0% in the assay on GRK4. The “%Inh” value in the assay with GRK7 was 0%; in the assay with GSK3A it was 11%; with GSK3B (setting [1]), 0%; in the assay with HASPIN it was 18%; in the assay with HCK, 0%; in the assay with HIPK1, 37%. In addition, the “%Inh” value in the assay on HIPK2 and in the assay with HIPK3 was 0% in each case.
